phage Ecoli inh: growth loss of phage-infected E. coli, primary screen, RecBCD inhibitor project, absorbance, with phage, HTS; inhibition, % at 11.9 µM; hit rate 0.26% among 360,000; in the data active = inhibition above about 11%
E coli growth-1: E. coli growth inhibition, primary screen, OD600; AID 1053175, 2014; OD600 absorbance (test concentration not listed); Escherichia coli growth, 23 h; active compounds read low; hit rate 0.21% among 330,000;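 active = OD600 absorbance below the run mean of sample wells minus 3.6 SD, in any replicate, cut at about 0.56 in these data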
Tat export inh: E. coli Tat export inhibitors, primary screen, MC4100, TorA-mCherry reporter, fluorescence, single point; inhibition, % at 10 µM; hit rate 0.036% among 340,000; AID 488895, 2010;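 active = mean replicate inhibition at least 50% and at least half of replicates individually reaching 50%; inconclusive = only one of the two criteria met; inactive = neither criterion met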;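 note: exported cargo escapes ClpAP degradation while cytoplasmic cargo is degraded and loses fluorescence; 0% = median of neutral control wells and 100% = median of NaSCN control wells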
AddAB inh: growth inhibition of E. coli expressing H. pylori AddAB, primary screen, AddAB inhibitor project, absorbance. inhibition, % at 11.9 µM. hit rate 0.29% among 330,000. AID 435030, 2010; in the data active = inhibition above about 12%;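 note: 0% = vehicle wells of infected cells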
E coli growth-2: E. coli V3065 growth inhibition, primary screen, counter-screen for AddAB inhibitor project, absorbance, OD600 | 18 h | inhibition, % at 11.9 µM | hit rate 0.27% among 330,000 | AID 449728, 2010;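 active = inhibition above the campaign's mean inhibition across all tested compounds plus 3 SD, cut at about 9.9% in these data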;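 note: uninfected addAB+ strain grown without phage in ampicillin broth; 0% = DMSO wells and 100% = ciprofloxacin 0.95 µg/ml wells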
RecBCD conf: growth loss of phage-infected RecBCD+ E. coli, confirmation, RecBCD inhibitor project, absorbance, E. coli V66, T4 gene 2 phage; E. coli V66 + T4 2- phage, growth OD; shares compounds with phage Ecoli inh; inhibition, % at 11.9 µM; hit rate 45% among 890;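 active = mean inhibition over triplicates exceeding the hit threshold derived in the original primary screen, cut at about 11% in these data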
Ecoli viability: E. coli viability inhibition, counter-screen for RecBCD inhibitor project, absorbance, high throughput; hit rate 29% among 890; absorbance (OD) growth; inhibition, % at 11.9 µM; shares compounds with phage Ecoli inh; in the data active = inhibition above about 20%;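 note: E. coli strain V66 grown with compound alone and no phage infection; 0% = bacteria with DMSO vehicle only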
AddAB counter: growth loss of phage-infected AddAB-carrying E. coli, confirmation, counter-screen for RecBCD inhibitor project, absorbance, E. coli V3065, T4 phage | inhibition, % at 11.9 µM | AID 651984, 2013 | shares compounds with phage Ecoli inh | hit rate 45% among 890 | E. coli expressing H. pylori AddAB + T4 phage, OD growth; gene 2 mutant T4, recBCD-deleted host;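 active = mean inhibition above the solvent-only control wells' mean plus 3 SD, cut at about 22% in these data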;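 note: higher means less bacterial growth from phage killing when AddAB is blocked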
The depositor's hits bear a star; ? = inconclusive; / = not tested or not shown. Sampled rows, rich in hits. Any-hit rate of the full collection: about 0.51%.

SMILES	phage Ecoli inh	E coli growth-1	Tat export inh	AddAB inh	E coli growth-2	RecBCD conf	Ecoli viability	AddAB counter
O=C(N/N=C/c1cc2c3c(c1O)CCCN3CCC2)c1ccccc1O	25*	/	-6	/	/	10	14	14
Cc1cc(C(=O)N(C2CCCCC2)C2CCCCC2)no1	12*	0.64	0	3	-3	-1	0	-1
CN1CCN(C(=O)/C=C/c2ccc([N+](=O)[O-])o2)CC1	17*	0.43*	4	/	/	12*	13	82*
CC1OC2CC(=O)OC2C2=C1C(=O)c1c(O)cccc1C2=O (configuration not stated)	14*	/	/	/	/	8	3	20
CC(C)(C)C1C=C(C(=O)N2CCN(Cc3ccccc3)CC2)OC(OCCCCO)C1 (configuration not stated)	/	0.71	/	/	/	/	/	/
Cc1ccc(-c2cnc(C(O)c3cc(F)cc(Cl)c3)[nH]2)cc1 (configuration not stated)	12*	/	/	/	/	7	10	6
CC(C)CC(NC(=O)c1nc[nH]c1C(=O)N1CCN(c2ccccc2)CC1)C(=O)OCc1ccccc1 (configuration not stated)	/	0.71	/	/	/	/	/	/
CNS(=O)(=O)c1cccc(C(=O)OCC(=O)Nc2ccc(Cl)cc2F)c1	2	0.69	3	1	1	/	/	/
COc1ccc(-c2cc(C3C4C=CCC[C@@]4(C)C(=O)N3Cc3ccccc3)ccc2F)cc1OC (some centres not stated)	/	0.69	/	/	/	/	/	/
CCOc1ccc(OCCCC(=O)ON=C(N)c2ccccc2Cl)cc1	11*	0.64	3	1	-3	0	0	4
O=C(NNC(=O)c1cc2ccccc2cc1O)Nc1ccc(F)cc1F	11*	0.71	1	12	8	2	5	2
COc1ccc(C2C=CCN(C(=O)c3ccccc3)C(C)C(=O)N2Cc2ccc(F)cc2)cc1 (configuration not stated)	/	0.68	/	/	/	/	/	/
CC(C)CC(NC(=O)OC(C)(C)C)c1cn(C(CCCCNC(=O)OC(C)(C)C)C(=O)N2CCN(C(=O)OC(C)(C)C)CC2)nn1 (configuration not stated)	/	0.68	/	/	/	/	/	/
CCC[C@@H](CN1CCC[C@H]1CN1C(N)=NC[C@@H]1Cc1ccccc1)N1C[C@@H]([C@H](C)CC)N(CCc2ccc(Cl)c(Cl)c2)C1=N	/	/	0	7	3	/	/	/
Oc1ccc(/C=N/Nc2ccc(Cl)nn2)c(O)c1O	11*	/	-3	2	3	3	2	21*
Cc1[nH]n(-c2ccccc2)c(=O)c1C=Nc1ccc(S(=O)(=O)Nc2nccs2)cc1	15*	0.65	18	8	7	7	4	26*
O=C(NN=Cc1ccco1)C(=O)Nc1cccc(C(F)(F)F)c1	2	/	/	/	/	/	/	/
CC(C)c1ccc2[nH]c3c(c2c1)C1CCN2C(=O)CCCC(C3)C12 (configuration not stated)	/	0.66	/	/	/	/	/	/
O=C(CCCCO)CCCCCCCCC1NC(CO)C(O)C1OC1OC(CO)C(O)C(O)C1O (configuration not stated)	/	0.7	/	/	/	/	/	/
COCCN=c1scc(-c2cccs2)n1N=C(C)c1ccco1	/	0.68	/	/	/	/	/	/
O=C(CCn1cnc(-c2ccccc2)c1-c1ccccc1)N/N=C/c1ccccc1O	11*	/	2	2	1	3	2	5
CCN(CC)c1ccc(C(NC(=O)C(C)C)c2ccc3cccnc3c2O)cc1 (configuration not stated)	21*	/	/	/	/	8	9	16
O=C(Nc1ccc2[nH]ncc2c1)c1ccc(F)cc1	12*	0.7	-2	4	0	-1	-2	-2
CC1CCCC(C)N1c1nnc(NC(=O)c2cc(-c3ccc(Br)cc3)on2)s1 (configuration not stated)	95*	/	4	4	0	-4	-5	6
Oc1c(I)cc(I)c2cccnc12	23*	0.43*	-4	-1	1	26*	30*	25*
SMILES	phage Ecoli inh	E coli growth-1	Tat export inh	AddAB inh	E coli growth-2	RecBCD conf	Ecoli viability	AddAB counter
CCN1C(=O)C2C(c3ccc(C)cc3)N3C(=O)N(c4cccc(Br)c4)C(=O)[C@@]3(CC)C2C1=O (some centres not stated)	/	0.7	/	/	/	/	/	/
Cc1ccc(/C=C/C(=O)c2cc(Br)ccc2OC(=O)c2ccco2)cc1	2	0.72	21	1	2	/	/	/
O=c1cc(CSc2nnc(Nc3ccccc3)s2)nc2sccn12	4	0.68	-8	1	2	/	/	/
Cc1ccc(NC=C(C#N)c2ccsc2)cc1C	/	0.71	/	/	/	/	/	/
O=C1CCCC=CCC(CC(=O)N(CCO)Cc2ccccc2)C(=O)NCCO1 (configuration not stated)	/	0.68	/	/	/	/	/	/
COc1ccc2c(c1)OC(c1ccc3c(c1)OCO3)C(O)C2=O (configuration not stated)	/	0.69	/	/	/	/	/	/
C(=N\Nc1nncc2ccccc12)/c1ccccn1	19*	/	-7	9	10*	20*	27*	24*
O=C(Nc1ccc(OC(F)F)cc1)Nc1cccc(C(F)(F)F)c1	12*	0.53*	-33	11	13*	11*	12	10
Cn1c(-c2ccccc2)cc(=O)cc1-c1ccccc1	2	/	/	/	/	/	/	/
CCC(=O)NC(c1ccc(OC)c(OC)c1)c1cc(Cl)c2cccnc2c1O (configuration not stated)	15*	0.65	-5	/	/	6	9	15
CC(Sc1nnc(-c2cccs2)n1-c1ccccc1)C(=O)NCc1ccco1 (configuration not stated)	0	0.71	-1	1	-3	/	/	/
CCN(C(C)=O)c1cnc(C=NNC(N)=S)c2ccccc12	20*	/	-19	/	/	15*	17	32*
O=C1C(F)=CC(COC(c2ccccc2)(c2ccccc2)c2ccccc2)OC1n1cc(F)c(=O)[nH]c1=O (configuration not stated)	12*	/	-4	/	/	9	1	26*
CCC(C)C(N)c1cn(C(CCCCN)C(=O)N2CCNCC2)nn1 (configuration not stated)	/	0.7	/	/	/	/	/	/
NC(=S)NN=Cc1nccc2c(N)cccc12	23*	/	/	/	/	32*	39*	35*
O=C(Nc1cccc([N+](=O)[O-])c1)c1ccc([N+](=O)[O-])o1	20*	/	/	/	/	15*	17	90*
CCCCCC=CCC(O)C=Cc1cccc(CC(O)CCCCO)n1 (configuration not stated)	/	0.67	/	/	/	/	/	/
